The values below come from PubChem BioAssay (NCI).

Test [1] in a line: NCI Yeast Anticancer Drug Screen. Data for the rad50 strain (AID 155).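 Further: 0% = growth of vehicle-only cultures of the same strain.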 The conditions noted are these: S. cerevisiae rad50 strain growth inhibition; at 50.0 µM; active compounds read high. In outline: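 Relative growth inhibition (compound vs vehicle) was measured in yeast with a defined repair-gene alteration.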
Test [2] can be described thus: NCI Yeast Anticancer Drug Screen. Data for the mec2-1 strain (AID 157). To be noted: S. cerevisiae mec2-1 strain, at 50.0 µM, active compounds read high. Summed up: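 Cells of the genetically defined mec2-1 yeast strain are incubated with test compound. Inhibition of growth is calculated against vehicle-treated controls.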
Test [3] can be described thus: NCI Yeast Anticancer Drug Screen. Data for the sgs1 mgt1 strain (AID 161).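 Further: 0% = growth of cultures given vehicle only.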 To be noted: S. cerevisiae sgs1 mgt1 strain, at 50.0 µM, active compounds read high. In outline: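 Test agents were incubated with a DNA-repair-mutant yeast strain. Growth was then read and compared against vehicle-treated controls.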
A short description of test [4]: NCI Yeast Anticancer Drug Screen. Data for the cln2 rad14 strain (AID 165).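 Further: 0% = growth equal to vehicle treated cultures.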 The conditions noted are these: S. cerevisiae cln2 rad14 strain, at 50.0 µM, active compounds read high. In outline: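 The screen exposed genetically defined yeast (cln2 rad14) to test compounds and scored growth inhibition relative to vehicle-treated controls.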
Test [5] is described as follows: NCI Yeast Anticancer Drug Screen. Data for the bub3 strain (AID 167). To be noted: S. cerevisiae bub3 mutant strain, at 50.0 µM, active compounds read high. Summed up: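 Screening used yeast with an engineered genetic alteration affecting cell cycle control. Compound-exposed cultures were compared with vehicle cultures, and reduced growth was taken as inhibition.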
The nature of test [6]: NCI Yeast Anticancer Drug Screen. Data for the mlh1 rad18 strain (AID 175). The conditions noted are these: S. cerevisiae mlh1 rad18 strain growth inhibition; at 50.0 µM; active compounds read high. In outline:
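Compound-treated yeast growth, normalised to vehicle controls. Strain bears defined DNA repair mutations.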

Structures are written as SMILES. Compounds without any hit were thinned out: in the full panel of roughly 79,000, 15% have a hit. Unmarked numbers belong to inactive results. The source made the active and inactive calls. No stated cut-off is given here; in the data, active means growth inhibition above about 70%; inactive means the rest.

Consider `CSc1nc(N)c(C(N)=O)cc1C#N`, for which the growth inhibition in test [1] is 5.45%; in test [2] it was 2.6%; in test [3], -5.4%; in test [4] it was -32.8%; in test [5], -16.6%; in test [6], 8.55%.

Regarding `COCC1(c2ccccc2)C(=O)N(C)C(=O)N1C` (stereo unspecified), the growth inhibition in test [1] was -7.6%; in test [2] it was 2.5%; in test [3], -6.25%; in test [4], -6.3%; in test [5], -9.85%; in test [6] it was 5.25%.

Take `C/C=C/C1OCC(C)([N+](=O)[O-])CO1` (stereo unspecified): the growth inhibition in test [1] is 23.5%; in test [2], 10.1%; in test [3], 19.4%; in test [4], 12.5%; in test [5], -1.35%; in test [6] it was 31.1%.

In the case of `COC(=O)C(C)S(=O)(=O)O` (stereo unspecified), the growth inhibition is -12.2% in test [1]; -2.5% in test [2]; 9.35% in test [3]; -80.5% in test [4]; 2.9% in test [5]; 0.3% in test [6].

Take `C=C1C(=O)OC2C[C@@]3(C)CCCC(=C)C3CC12` (stereo partly specified): the growth inhibition in test [1] is 21.4%; in test [2], 21.1%; in test [3], 32.1%; in test [4], 28.6%; in test [5], 20.6%; in test [6], 13%.

Turning to `CC(C)(O)C1CCC/C1=N/NC(N)=O` (stereo unspecified), the growth inhibition is -7.5% in test [1]; 5% in test [2]; 5.2% in test [3]; 3.55% in test [4]; -10.3% in test [5]; -11.3% in test [6].

For `CCOc1c(N=Nc2ccc(OC)cc2)c(C)nn1C(N)=S`, the growth inhibition was -12.5% in test [1]; -1.5% in test [2]; 2.85% in test [3]; -48.7% in test [4]; 9.75% in test [5]; 15.2% in test [6].

`NCCNC(=O)Cc1cccs1`: the growth inhibition in test [1] was 1.5%; in test [2], -8.5%; in test [3], -12.4%; in test [4], -21.6%; in test [5] it was 4.45%; in test [6], -0.8%.

Regarding `CN(N=O)c1nc2c(C(N)=O)ncn2s1`, the growth inhibition in test [1] is 10.2%; in test [2], 16.4%; in test [3], 4.95%; in test [4] it was 2.2%; in test [5], 13.9%; in test [6] it was 24.1%.

Take `O=C1NC(CN2CCCC(O)C2)C(=O)NC1CN1CCCC(O)C1` (stereo unspecified): the growth inhibition was 2% in test [1]; 9.35% in test [2]; 13.3% in test [3]; -22.8% in test [4]; -4.45% in test [5]; 7.6% in test [6].

On to `CC(=O)Nc1c(Cl)c(Cl)c2c(c1Cl)Cc1cc([N+](=O)[O-])ccc1-2`, for which the growth inhibition is 9.2% in test [1]; -12.8% in test [2]; 7.6% in test [3]; -9.1% in test [4]; 3.15% in test [5]; 2.1% in test [6].

Turning to `CCCCCC(C)C(C#N)C(=O)OCC` (stereo unspecified), the growth inhibition in test [1] is 1.2%; in test [2] it was -18.4%; in test [3], -14.4%; in test [4] it was -3.75%; in test [5] it was -18.9%; in test [6], -20.9%.

Regarding `O=Cc1ccc(-c2cccc([N+](=O)[O-])c2)s1`, the growth inhibition in test [1] was 4.9%; in test [2] it was 6.1%; in test [3], -14.1%; in test [4], 19.9%; in test [5], 6.1%; in test [6], 1.85%.

For `O=S(=O)(O)CS(=O)(=O)O`, the growth inhibition in test [1] was -21.9%; in test [2], -2.3%; in test [3] it was 8.3%; in test [4], -26.4%; in test [5] it was 4.9%; in test [6], -1.15%.

Turning to `CCC[CH2][Sn]([CH2]CCC)([O]C(=O)c1cccc(F)c1F)[O][Sn]([CH2]CCC)([CH2]CCC)[O]C(=O)c1cccc(F)c1F`, the growth inhibition was 89.4% (active) in test [1]; 91.5% (active) in test [2]; 91.2% (active) in test [3]; 88.5% (active) in test [4]; 90% (active) in test [5]; 86% (active) in test [6].

For `CNc1c([N+](=O)[O-])cc2[nH]c(C)nc2c1[N+](=O)[O-]`, the growth inhibition in test [1] was 22.4%; in test [2] it was 19.3%; in test [3] it was 42.9%; in test [4], 0.05%; in test [5] it was 0.95%; in test [6], 11.6%.

Consider `O=c1/c(=C\C=C\c2ccccc2)sc2n1CCN=2`, for which the growth inhibition in test [1] was -15.7%; in test [2], -40.6%; in test [3] it was -11.3%; in test [4], -10.8%; in test [5] it was -22.2%; in test [6] it was -13.5%.

For `CNC1=C(Sc2ccc(Cl)cc2)C(=O)c2ccccc2C1=O`, the growth inhibition in test [1] was -0.4%; in test [2], 19.4%; in test [3], 1.45%; in test [4], 3.25%; in test [5], 2.75%; in test [6], 0.35%.

On to `O=C1CCC(=O)Nc2ccc3nc4ccccc4c(c3c2)SCCCCCCCCCCCCSc2c3ccccc3nc3ccc(cc23)N1`, for which the growth inhibition is -22.4% in test [1]; -15.2% in test [2]; -15.2% in test [3]; -36.4% in test [4]; -8.4% in test [5]; -0.85% in test [6].

Turning to `CCC(C#N)(C(=O)OC)/C(C)=C/C(C)C` (stereo unspecified), the growth inhibition in test [1] was 7.95%; in test [2], -13.2%; in test [3] it was -3.45%; in test [4], -7.25%; in test [5], -26.9%; in test [6] it was -25.1%.

`CCCCC(CC)COC(=O)CSC#N` (stereo unspecified): the growth inhibition is -6.7% in test [1]; -7.55% in test [2]; -9.85% in test [3]; -15.6% in test [4]; 2.05% in test [5]; -15.1% in test [6].
